What all share (details): mRNA level, 48 h; actives raise or lower the signal
Read-out in assay [1]: NAD(P)H dehydrogenase [quinone] 1 (NQO1), NQO1 (gene 1728)
Briefly: LTEA_HepaRG_NQO1: Life Technologies and Expression Analysis (LTEA) Assay for NAD(P)H dehydrogenase [quinone] 1 (NQO1) using HepaRG (AID 2283526). The gist of the method:
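Differentiated human HepaRG cells in serum-free induction medium, dosed in duplicate for 48 h at 8 half-log concentrations up to 100 uM in 0.5% DMSO. NQO1 mRNA by qRT-PCR normalized to ACTB, GAPDH, POLR2A; bidirectional fit versus DMSO baseline.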

Read-out in assay [2]: Nuclear factor erythroid 2-related factor 2 (Homo sapiens) (UniProt Q16236)
Briefly: LTEA_HepaRG_NFE2L2: Life Technologies and Expression Analysis (LTEA) Assay for Nuclear factor erythroid 2-related factor 2 (NFE2L2) Transcription Factor using HepaRG (AID 2283527).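 For outcome: TaqMan qRT-PCR transcript level normalised to ACTB GAPDH and POLR2A housekeeping genes.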 The gist of the method:
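Differentiated human HepaRG cells, serum-free induction medium, exposed 48 h in duplicate to eight half-log concentrations up to 100 uM in 0.5% DMSO. NFE2L2 mRNA by Fluidigm TaqMan qRT-PCR, normalised to ACTB, GAPDH, POLR2A; bidirectional change versus DMSO.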

Read-out in assay [3]: succinate dehydrogenase complex iron sulfur subunit B (SDHB), SDHB (gene 6390)
Briefly: LTEA_HepaRG_SDHB: Life Technologies and Expression Analysis (LTEA) Assay for succinate dehydrogenase complex iron sulfur subunit B (SDHB) using HepaRG (AID 2283528). Put shortly: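 HepaRG cells (~100,000/well, plated 48 h) exposed in duplicate for 48 h in serum-free induction medium to 8-point half-log series from 100 uM in 0.5% DMSO; mRNA by qRT-PCR normalised to ACTB, GAPDH, POLR2A; bidirectional fit versus DMSO.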

Read-out in assay [4]: Signal transducer and activator of transcription 3 (Homo sapiens) (UniProt P40763)
Briefly: LTEA_HepaRG_STAT3: Life Technologies and Expression Analysis (LTEA) Assay for Signal transducer and activator of transcription (STAT3) using HepaRG (AID 2283529). Put shortly:
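Differentiated HepaRG cells, serum-free induction medium, dosed 48 h in duplicate, 8 half-log concentrations from 100 uM in 0.5% DMSO. STAT3 mRNA by qRT-PCR, normalised to ACTB, GAPDH, POLR2A; bidirectional fit versus DMSO.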

Read-out in assay [5]: solute carrier (SLCO1B1), SLCO1B1 (gene 10599)
Briefly: LTEA_HepaRG_SLCO1B1: Life Technologies and Expression Analysis (LTEA) Assay for solute carrier (SLCO1B1) using HepaRG (AID 2283530). Put shortly: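 SLCO1B1 transcript read by qRT-PCR (Fluidigm arrays), normalized to three housekeeping genes, after 48 h chemical exposure of HepaRG cells; bidirectional concentration-response fitting versus 0.5% DMSO baseline. Eight-point half-log series, maximum 100 uM.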

Read-out in assay [6]: sulfotransferase 2A1 (SULT2A1), SULT2A1 (gene 6822)
Briefly: LTEA_HepaRG_SULT2A1: Life Technologies and Expression Analysis (LTEA) Assay for sulfotransferase 2A1 (SULT2A1) using HepaRG (AID 2283531). The gist of the method: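 HepaRG, 48 h chemical exposure, 8-pt half-log curve from 100 uM in 0.5% DMSO, duplicates. Readout: TaqMan qRT-PCR of SULT2A1 mRNA, housekeeping-normalized. Bidirectional fit vs DMSO baseline.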

Read-out in assay [7]: Transforming Growth Factor (TGFA), TGFA (gene 7039)
Briefly: LTEA_HepaRG_TGFA: Life Technologies and Expression Analysis (LTEA) Assay for Transforming Growth Factor (TGFA) using HepaRG (AID 2283532). The gist of the method:
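Differentiated HepaRG cells exposed 48 hours in serum-free induction medium, 0.5% DMSO vehicle, 8-point half-log series from 100 uM, in duplicate. TGFA mRNA by TaqMan qRT-PCR, normalised to ACTB, GAPDH, POLR2A; bidirectional fit versus DMSO.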

Read-out in assay [8]: Transforming Growth Factor (TGFB1), TGFB1 (gene 7040)
Briefly: LTEA_HepaRG_TGFB1: Life Technologies and Expression Analysis (LTEA) Assay for Transforming Growth Factor (TGFB1) Transporter using HepaRG (AID 2283533). Put shortly: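 qRT-PCR readout of TGFB1 transcript in HepaRG lysates, normalized to three housekeeping genes; gain or loss of signal fitted relative to 0.5% DMSO vehicle. Exposure: 48 h, 8-point curve from 100 uM, duplicate wells.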

Read-out in assay [9]: Tumor necrosis factor receptor 1 (TNFRSF1A), TNFRSF1A (gene 7132)
The experiment in a line: LTEA_HepaRG_TNFRSF1A: Life Technologies and Expression Analysis (LTEA) Assay for Tumor necrosis factor receptor 1 (TNFRSF1A) using HepaRG (AID 2283535). The gist of the method:
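HepaRG, 48 h plating then 48 h chemical exposure, serum-free induction media; 8-pt CRC from 100 uM, half-log, 0.5% DMSO vehicle, duplicates. Readout: TaqMan qRT-PCR (Fluidigm), housekeeping-gene normalized; bidirectional fit vs DMSO.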

Read-out in the next assay: TIMP1, TIMP1 (gene 7076)
The experiment in a line: LTEA_HepaRG_TIMP1: Life Technologies and Expression Analysis (LTEA) Assay for TIMP1 using HepaRG (AID 2283534).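 Note: TaqMan qRT-PCR signal normalized to ACTB GAPDH and POLR2A housekeeping genes.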 The gist of the method: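 HepaRG, 48 h exposure, 8-pt half-log series from 100 uM in 0.5% DMSO, duplicates; TIMP1 transcript by Fluidigm qRT-PCR, housekeeping-normalized; bidirectional curve fit vs DMSO baseline.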

Calls of active or inactive are those of the source. Rule for the calls: active = hit-call score of the fitted dose curve at least 0.9, where 1 is the maximum; inactive = score below 0.9.

For orientation: AC50 means the concentration giving half of the maximal activity seen.

Signal transducer and activator of transcription 3 (Homo sapiens), sequence (P40763 whole entry, looked up): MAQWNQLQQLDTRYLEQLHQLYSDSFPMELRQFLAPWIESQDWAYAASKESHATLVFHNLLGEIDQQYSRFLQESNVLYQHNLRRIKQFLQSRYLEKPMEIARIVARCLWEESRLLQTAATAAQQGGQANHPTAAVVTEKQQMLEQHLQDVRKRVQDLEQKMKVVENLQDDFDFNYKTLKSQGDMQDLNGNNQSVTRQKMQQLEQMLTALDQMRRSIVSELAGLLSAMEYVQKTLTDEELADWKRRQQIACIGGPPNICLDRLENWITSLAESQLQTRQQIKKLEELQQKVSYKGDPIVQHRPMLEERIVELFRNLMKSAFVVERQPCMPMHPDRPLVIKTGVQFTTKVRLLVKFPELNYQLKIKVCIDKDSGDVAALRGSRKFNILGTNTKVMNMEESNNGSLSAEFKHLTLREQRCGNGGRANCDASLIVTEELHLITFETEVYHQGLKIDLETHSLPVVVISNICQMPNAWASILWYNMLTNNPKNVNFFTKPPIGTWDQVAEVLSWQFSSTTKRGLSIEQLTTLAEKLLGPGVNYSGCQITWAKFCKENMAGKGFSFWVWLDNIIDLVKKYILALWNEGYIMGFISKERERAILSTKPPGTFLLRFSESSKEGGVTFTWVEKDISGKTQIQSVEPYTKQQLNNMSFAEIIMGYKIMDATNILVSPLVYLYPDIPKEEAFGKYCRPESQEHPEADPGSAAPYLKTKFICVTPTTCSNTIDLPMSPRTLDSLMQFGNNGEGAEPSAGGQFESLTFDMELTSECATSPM
Nuclear factor erythroid 2-related factor 2 (Homo sapiens), sequence (Q16236 whole entry, looked up): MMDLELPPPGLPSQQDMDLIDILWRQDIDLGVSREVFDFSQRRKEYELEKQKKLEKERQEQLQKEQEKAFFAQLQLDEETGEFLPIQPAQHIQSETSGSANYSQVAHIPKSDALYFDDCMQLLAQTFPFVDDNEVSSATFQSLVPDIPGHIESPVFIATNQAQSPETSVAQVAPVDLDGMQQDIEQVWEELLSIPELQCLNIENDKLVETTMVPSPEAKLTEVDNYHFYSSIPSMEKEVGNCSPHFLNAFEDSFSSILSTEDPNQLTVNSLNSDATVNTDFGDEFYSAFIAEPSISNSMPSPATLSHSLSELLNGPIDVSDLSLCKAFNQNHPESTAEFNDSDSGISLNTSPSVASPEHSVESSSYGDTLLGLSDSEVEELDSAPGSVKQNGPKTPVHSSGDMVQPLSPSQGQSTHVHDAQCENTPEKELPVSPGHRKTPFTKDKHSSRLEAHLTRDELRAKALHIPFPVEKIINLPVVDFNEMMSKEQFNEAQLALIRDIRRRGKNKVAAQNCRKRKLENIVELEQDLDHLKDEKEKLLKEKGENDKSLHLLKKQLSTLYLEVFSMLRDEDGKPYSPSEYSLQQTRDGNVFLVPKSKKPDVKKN

For the compound `O=c1c(O)c(-c2ccc(O)c(O)c2)oc2cc(O)cc(O)c12`, the compound was classed as inactive in assay [1], in [2], in assay [3], in assay [4], in assay [6] and in [7]. The call in [8] and in [9] was inactive. Also, the half-maximal activity concentration (AC50) in assay [5] was 86.8 µM (active).
As to `CC(=O)C(C)=CC1C(C)=CCCC1(C)C` (stereo unspecified), the compound was classed as inactive in [1], in [2], in [3], in assay [4], in assay [5] and in assay [6]. Besides, the outcome in assay [7], in [8] and in assay [9] was inactive.
Turning to `C=CCc1ccc(O)c(OC)c1`, the call in assay [1], in assay [2], in assay [3], in [4], in [5] and in assay [6] was inactive. The call in [7], in assay [8] and in assay [9] was inactive.
As for `Cc1cccc([N+](=O)[O-])c1C`, the call in assay [1], in [2], in assay [3], in [4], in assay [5] and in assay [6] was inactive. Besides, the result in assay [7], in assay [8] and in [9] was inactive.
With `CC(=O)OC/C=C(\C)CCC=C(C)C`, the result in assay [1], in assay [2], in assay [3], in assay [4], in assay [5] and in assay [6] was inactive. Further, the compound was called inactive in [7], in assay [8] and in assay [9].
`O=C(N[C@@H](Cc1ccccc1)[C@@H](O)C(=O)N1C[C@@H](O)[C@@H](O)C1)c1cc2cc(Cl)ccc2[nH]1`: the compound was classed as inactive in assay [1], in assay [2], in [3], in assay [4], in assay [5] and in assay [6]. The compound was classed as inactive in assay [7] and in [9].
As for `CCNc1cccc(C)c1`, the compound was classed as inactive in [1], in assay [2], in assay [3], in [4], in assay [5] and in assay [6]. Also, the call in [7], in [8] and in [9] was inactive.
With `Oc1ccc2c(c1)OC[C@@H](N1CCC(O)(c3ccc(F)cc3)CC1)[C@H]2O`, the compound was called inactive in assay [1], in assay [2], in assay [3], in assay [4], in assay [5] and in assay [6]. The call in assay [7], in assay [8] and in [9] was inactive.
`O=C(OCCCCCOC(=O)c1ccccc1)c1ccccc1`: the AC50 in [1] is 1.8 µM (active); in assay [2] it was 0.145 µM (active); in [4] it was 7.25 µM (active); in assay [5], 1.29 µM (active); in [7], 1.28 µM (active); in [8], 3 µM (active). Also, the half-maximal activity concentration (AC50) in [9] is 1.99 µM (active). Besides, the outcome in assay [6] is “inactive”; in the assay with TIMP1, TIMP1 (gene 7076), “inactive”.
As to `Cc1ccc(Cl)cc1`, the compound was called inactive in assay [1], in assay [2], in assay [3], in assay [4], in [5] and in assay [6]. For the same compound, the call in assay [7], in assay [8] and in assay [9] was inactive.
Take `CCCCN(CCCC)CCCC`: the call in assay [1], in assay [2], in assay [3], in [4], in assay [5] and in [6] was inactive. The result in assay [7], in assay [8] and in assay [9] was inactive.
As to `COc1ccc(S(=O)(=O)N2C(=O)[C@@](c3ccccc3OC)(N3C[C@H](O)C[C@H]3C(=O)N(C)C)c3cc(Cl)ccc32)c(OC)c1`, the AC50 in assay [1] was 29.5 µM (active); in assay [2], 83.2 µM (active); in [3], 12.9 µM (active); in assay [4] it was 50 µM (active); in assay [5] it was 25.9 µM (active); in [6], 50.7 µM (active). Moreover, the AC50 in [7] was 78.7 µM (active); in [8] it was 19.1 µM (active). Besides, the compound was classed as inactive in assay [9].
`CN1CCCC1=O`: the result in assay [1], in assay [2], in assay [3], in assay [4], in assay [5] and in assay [6] was inactive. The compound was called inactive in assay [7], in [8] and in assay [9].
In the case of `O=c1[nH]cc(F)c(=O)[nH]1`, the call in assay [1], in [2], in [3], in assay [4], in assay [5] and in assay [6] was inactive. Also, the outcome in assay [7], in [8] and in assay [9] was inactive.
Take `CCCCCCOCCO`: the outcome in assay [1], in assay [2], in assay [3], in assay [5], in assay [6] and in assay [7] was inactive. Moreover, the outcome in assay [8] and in assay [9] was inactive. Also, the AC50 in assay [4] is 9.92 µM (active).
`CCOC(=O)CCC(=O)OCC`: the compound was classed as inactive in assay [1], in assay [2], in assay [3], in [4], in assay [5] and in assay [6]. Further, the outcome in assay [7], in [8] and in [9] was inactive.
Regarding `c1cc(-c2ccncc2)ccn1`, the outcome in assay [1], in assay [2], in [3], in assay [4], in assay [5] and in [6] was inactive. Moreover, the result in assay [7], in assay [8] and in [9] was inactive.
On to `CNCc1cc(F)ccc1Oc1ccc(Cl)c(Cl)c1`, for which the compound was classed as inactive in assay [1], in assay [2], in assay [3], in [4], in assay [7] and in assay [8]. Also, the compound was called inactive in assay [9]. Also, the AC50 in [5] is 82.6 µM (active); in [6], 84.2 µM (active).
As for `CC(=O)OCCOCCOCCOC(C)=O`, the call in [1], in [2], in assay [3], in assay [4], in assay [5] and in assay [6] was inactive. Further, the compound was classed as inactive in assay [7], in [8] and in assay [9].
In the case of `CN[C@H]1CC[C@@H](c2ccc(Cl)c(Cl)c2)c2ccc(S(N)(=O)=O)cc21`, the outcome in assay [1], in assay [3], in assay [5], in [7], in assay [8] and in assay [9] was inactive. Also, the values for the AC50 in [2], in assay [4] and in assay [6] were 81.5 µM (active), 50 µM (active) and 87.6 µM (active), respectively.
Consider `CCOc1ccc2c(c1)C(C)=CC(C)(C)N2`, for which the compound was called inactive in assay [1], in assay [2], in assay [3], in assay [4], in assay [5] and in assay [6]. Moreover, the compound was classed as inactive in [7], in assay [8] and in assay [9].
Take `Nc1ccc(S(=O)(=O)c2ccc(N)cc2)cc1`: the compound was called inactive in assay [1], in assay [2], in assay [3], in assay [5], in assay [6] and in assay [7]. Moreover, the call in [8] and in assay [9] was inactive. Also, the AC50 in assay [4] is 0.767 µM (active).
Take `C[C@]12C=CC(=O)C=C1CC[C@@H]1[C@@H]2C(=O)C[C@@]2(C)[C@H]1CC[C@]2(O)C(=O)CO`: the compound was classed as inactive in assay [1], in assay [2], in assay [3], in assay [4], in assay [5] and in assay [6]. For the same compound, the call in assay [7], in [8] and in [9] was inactive.

The record behind these values is PubChem BioAssay (EPA / NIEHS).
